According to PubChem BioAssay AID624256 (NMMLSC, 2012):
Hit rate of the full screen: of about 360,000 compounds, about 3,700 (1%) were called active. Another 2% or so got no clear call; they are omitted.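 How the source made its calls: active means normalized GFP-positive differentiation at or above the plate's own cutoff, the solvent-only control mean plus 3 SD; inconclusive means no clear call, values can overlap the other calls; inactive means the rest.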 What follows is part of a selection rich in actives, with near analogues and random picks from the rest.

Test: HoxA9-arrested leukemia cell differentiation promoters – flow cytometry, MLPCN library, primary screen (AID 624256);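 on GFP+ MAC1+ double positive: cells exposed to compound for four days before flow analysis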;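 on normalized GFP-positive differentiation: cells exposed to compound for four days before flow analysis; 0% = DMSO wells and 100% = fulvestrant positive control at 5 µM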
Details: ER-HoxA9 myeloid progenitors, lysozyme-GFP differentiation, at 10 µM; GFP+ MAC1+ double positive: measured here: differentiation confirmed by MAC1 staining, stronger effect = higher value; normalized GFP-positive differentiation: stronger effect = higher value

Row | Structure (SMILES) | GFP+ MAC1+ double positive [%] | outcome | normalized GFP-positive differentiation
1 | CC(CNC(=O)c1ccc(Br)o1)NC(=O)c1ccc(Br)o1 (centres undefined) | 4.1 | inactive | –
2 | O=C(C(=O)N1CCN(c2ccccc2)CC1)c1ccc2c(c1)OCO2 | 1 | inactive | –
3 | O=C(CC[C@H]1O[C@@H](n2ccc(=O)[nH]c2=O)[C@H](O)[C@@H]1O)N[C@H](Cc1ccccc1)C(=O)NCCCN1CCCC1=O | 0.7 | inactive | –
4 | C[C@H](NC(=O)[C@@H]1CCCN1C(=O)[C@@H]1CCCN1C(=O)c1ccccc1)c1ccccc1 | 0.7 | inactive | –
5 | COc1cccc(CNC(=O)[C@@H]2CCCN2C(=O)[C@@H]2CCCN2C(=O)c2ccccc2)c1 | 0.5 | inactive | –
6 | COc1c(C(=O)N2CCCC2)ccc2ccccc12 | 0.8 | inactive | –
7 | COc1ccc(CNC(=O)C2(CC3CC(c4ccccc4)=NO3)CCN(C(=O)c3cccc(O)c3)CC2)cc1 (centres undefined) | 1.8 | inactive | –
8 | CCOC(=O)c1c(-c2cccc(C)c2)csc1NC(=O)c1c(-c2ccccc2)noc1C | 15.3 | – | 89% (active)
9 | Cc1ccc(C)c(S(=O)(=O)N2CCN(c3ncnc4sccc34)CC2)c1 | 2.8 | – | 41.1% (active)
10 | N#C/C(=C\C1=C(N2CCOCC2)C(=C\c2ccccc2)/CC1)C(=O)Nc1ccccc1F | 11.3 | – | 127% (active)
11 | O=C(NCCS(=O)(=O)N1CCN(c2ccccc2F)CC1)c1ccc(Br)o1 | 2.9 | inactive | –
12 | CCOc1ccc(CC(=O)NCCS(=O)(=O)N2CCN(c3ccccc3)CC2)cc1 | 0.6 | inactive | –
13 | COc1cccc2sc3cc(NCC[C@@H]4CCCN4C)ccc3c(=O)c12 | 1.3 | inactive | –
14 | CCOC(=O)[C@]12CCCC=C1N(Cc1cccc3ccccc13)C(=O)[C@H](CC(=O)NCC13CC4CC(CC(C4)C1)C3)C2 | 2.1 | inactive | –
15 | CCOc1nc(NCCN2CCOCC2)nc(Nc2ccc(C)cc2)n1 | 0.6 | inactive | –
16 | COc1ccc2nc(N3C(=O)C(O)=C(C(=O)c4ccco4)C3c3ccco3)sc2c1 (centres undefined) | 0.8 | inactive | –
17 | Cn1c(CCC(=O)OCC(=O)NCc2ccccc2Cl)nc(=O)c2ccccc21 | 34.4 | – | 369% (active)
18 | CCCCCCCCN1C(=O)[C@H](CC(=O)NCc2cccc3ccccc23)C[C@@]2(C(=O)OC)CCCCC=C12 | 1.4 | inactive | –
19 | COC(=O)Cc1ccc(OC2(C)CCN(Cc3ccc4c(c3)OCCO4)C2)cc1 (centres undefined) | 2.5 | inactive | –
20 | CC1CCCN(C(=O)c2cc(-c3ccco3)nc3ccccc23)C1 (centres undefined) | 0.2 | inactive | –
21 | CCCCCNC(=O)C(c1ccc(OC)cc1)n1c(=O)c(-c2ccccc2)nc2ccccc21 (centres undefined) | 2.6 | inactive | –

Row | Structure (SMILES) | GFP+ MAC1+ double positive [%] | outcome | normalized GFP-positive differentiation
22 | CC1(C)OC(=O)C2=C(C[C@@H](C3CCCCC3)O[C@@H]2c2ccc(Cl)cc2)O1 | 0.8 | inactive | –
23 | COc1c(C)cc(C(O)c2ncc(-c3cccc(C(F)(F)F)c3)[nH]2)cc1C (centres undefined) | 1.2 | inactive | –
24 | COc1cc(/C=N/O)cc(Br)c1OCc1cccc(Cl)c1 | 0.1 | inactive | –
25 | CCOC(=O)c1c(-c2ccc(C)cc2)csc1/N=C(\C)C1=C(O)c2ccccc2C1=O | 10.3 | – | 142% (active)
26 | CN(C)C(CNC(=O)c1cccc(S(=O)(=O)N2CCc3ccccc3C2)c1)c1ccccc1 (centres undefined) | 0.7 | inactive | –
27 | COC(=O)C[C@@H]1C=C[C@@H](NC(=O)c2cccnc2)[C@@H](CO)O1 | 1.2 | inactive | –
28 | C=CCNc1nc(N)c([N+](=O)[O-])c(NC2CCCCC2)n1 | 1 | inactive | –
29 | O=C(CN1CCN(C(=O)c2ccco2)CC1)Nc1ccc(Cl)c(C(F)(F)F)c1 | 0.9 | inactive | –
30 | CC(C)c1cc(Cn2c3ccccc3c(=O)n2C(C)Cn2cc(C3CC3)nn2)on1 (centres undefined) | 2.6 | inactive | –
31 | O=C(Nc1ccccc1C(=O)N1CCCCCC1)c1ccccc1Cl | 0.1 | inactive | –
32 | CCOc1ccc(CCN2C(=O)C(=O)N([C@@H](Cc3ccc(O)cc3)CN3CCC[C@H]3CN3C(=O)C(=O)NC[C@@H]3CC(C)C)C[C@@H]2Cc2ccccc2)cc1 | 1 | inactive | –
33 | CC(C)N(C(=O)[C@H]1C[C@H](CC(=O)NCCC2=CCCCC2)C(=O)N2CCc3c([nH]c4cc(CCC(=O)N(C)C)ccc34)[C@]12C)C(C)C | 0.4 | inactive | –
34 | COc1ccc(C2(O)C(=O)Nc3ccccc32)cc1 (centres undefined) | 0.4 | inactive | –
35 | CC1(C(=O)O)CCCN(C(=O)/C=C/c2ccccc2)C1 (centres undefined) | 2.1 | inactive | –
36 | CCCCCNC(=O)C1C(=O)Nc2ccccc2C(=O)N1C(C)(C)C (centres undefined) | 0.8 | inactive | –
37 | Oc1ccc2ccc3cccc[n+]3c2c1 | 0.9 | – | 10.9% (active)
38 | O=C(c1ccc(C(F)(F)F)cc1)N1CCC(=O)N([C@H](COCc2ccccc2)Cc2ccccc2)CC1 | 0.6 | inactive | –
39 | CCC(CC)C(C(=O)NC1CCCC1)N1CCN(c2cc(C)nc3ccccc23)CC1 (centres undefined) | 1.2 | inactive | –
40 | CCOc1ccc(-n2c(SCC(=O)Nc3cc(C(=O)O)ccc3Cl)nc3ccccc3c2=O)cc1 | 1.1 | inactive | –
41 | Cc1cc(Br)cn2c(Cc3ccsc3)c(-c3ccc(C#N)cc3)nc12 | 2 | inactive | –
42 | Cc1cc(C)c2nc3nc(C)cc(C)c3c(N)c2c1 | 2.1 | – | 151% (active)
